Several values for one entry are separate records, joined by “and”; a condition that tells them apart may be missing. Equal values may be shown once. Results filed as inconclusive are left out. Where a call stands in place of a potency, no number is given. The source holds several records for some structures; these can differ, active in one and inactive in another. Activity calls are given as the source filed them. Calls follow the shape of the dose curve; as a rule, active = well fitted cell-killing curve with a large enough effect in the repeat runs; inconclusive = weak or mixed curves, or effect the other way; inactive = no such curve, though single readings can be large or run the other way.
Test: qHTS assay to identify small molecule agonists of the vitamin D receptor (VDR) signaling pathway - cell viability counter screen (AID 743224); also: nearly all actives have a fitted effect of over 50% in size
Conditions: VDR-bla HEK293T viability, CellTiter-Glo luminescence, 16 h; series mostly up to 62.6 µM; activity change, negative = cytotoxicity: at the top concentration
Excerpt: U.S. Tox21 Program National Center for Advancing Translational Sciences [NCATS] NIH Chemical Genomics Center [NCGC] U.S. Environmental Protection Agency [EPA] National Institutes of Environmental Health Sciences [NIEHS] National Toxicology Program [NTP] U.S. Food and Drug Administration [FDA] Tox21 Assay Overview: The vitamin D receptor (VDR), a member of nuclear hormone receptor superfamily, plays a critical role in calcium homeostasis and bone metabolism. It is also involved in cell differentiation and growth, and thrombogenicity. […] The cytotoxicity of the Tox21 compound library against the VDR-bla cell line was tested in parallel by measuring the cell viability using CellTiter-Glo assay (Promega, Madison, WI) in the same wells.
Tox21 Assay Protocol Summary: VDR-bla cells were dispensed at 2,000 cells/6 uL/well into black wall/clear-bottom 1536-well plates using a Multidrop Combi (Thermo Fisher Scientific, Waltham, MA) dispenser. After the assay plates were incubated at a 37C and 5% CO2 for 4 h, 23 nL of compounds dissolved in DMSO, positive controls or DMSO only was transferred to the assay plate by a Pintool station (Kalypsys, San Diego, CA). The plates were incubated at 37C and 5% CO2 for 16 h. After 1 uL of LiveBLAzerTM B/G FRET substrate was added using a Bioraptr Flying Reagent Dispenser (FRD) workstation (Beckman Coulter, Indianapolis, IN, USA), the plates were incubated at room temperature for 2 h, and fluorescence intensity was measured by an Envision plate reader (PerkinElmer, Shelton, CT). For cell viability readout that measures cytotoxicity, 3 ul/well of CellTiter-Glo reagent was added into the assay plates using a FRD. After 30 min incubation at room temperature, the luminescence intensity in the plates was measured using a ViewLux (PerkinElmer) plate reader.
With `N#CS` the Potency was “inactive”.
For `O=[N+]([O-])c1ccccc1O`, the Potency was “inactive”.
For `CC(=O)[O][Hg][c]1ccccc1`, the Potency was 686 nM (active) and 871 nM (active) and 422 nM (active).
In the case of `O=C(O)CCl`, the Potency is reported as “inactive”.
For `CCCC[n+]1cccc(C)c1`, the Potency was “inactive”.
With `O=C(O)C(Cl)Cl` the Potency was “inactive”.
With `O=C(O)CC(O)(CC(=O)O)C(=O)O` the Potency was “inactive”.
In the case of `CCNc1nc(Cl)nc(NCC)n1`, the Potency is reported as “inactive”.
For `O=C(O)C(Cl)(Cl)Cl`, the Potency was “inactive”.
With `Oc1ccccc1-c1ccccc1` the Potency was “inactive”.
With `CCCC[N+]1(C)CCCCC1` the Potency was “inactive”.
In the case of `Cc1cc(Cl)ccc1OCC(=O)O`, the Potency is reported as “inactive”.
In the case of `Nc1ccc(-c2ccc(N)cc2)cc1`, the Potency is reported as “inactive”.
In the case of `OCCOc1ccccc1`, the Potency is reported as “inactive”.
In the case of `C[N+](C)(C)Cc1ccccc1`, the Potency is reported as “inactive”.
With `CCCCn1cc[n+](C)c1` the Potency was “inactive”.
In the case of `CCCC[n+]1ccccc1`, the Potency is reported as “inactive”.
With `CCCCn1cc[n+](C)c1C` the Potency was “inactive”.
With `CC[N+]1(C)CCCC1` the Potency was “inactive”.
With `COP(=O)(OC)C(O)C(Cl)(Cl)Cl` (stereo not given) the Potency was “inactive”.
In the case of `CCCC[n+]1ccccc1C`, the Potency is reported as “inactive”.
In the case of `COCC(=O)N(c1c(C)cccc1C)C(C)C(=O)OC` (stereo not given), the Potency is reported as “inactive”.
In the case of `CNC`, the Potency is reported as “inactive”.
With `COc1ccc(N)cc1` the “activity change, negative = cytotoxicity” value was -0.92% (inactive).
In the case of `CCCCCCCCCCCCOS(=O)(=O)O`, the Potency is reported as “inactive”.
For `CC(=O)O`, the Potency was “inactive”.
With `CC(Cl)(Cl)C(=O)O` the Potency was “inactive”.
In the case of `CCC[N+]1(C)CCCC1`, the Potency is reported as “inactive”.
For `CCCC[N+]1(C)CCCC1`, the Potency was “inactive”.
In the case of `CCn1cc[n+](C)c1C`, the Potency is reported as “inactive”.
For `O=c1nc(O)n(Cl)c(=O)n1Cl`, the Potency was “inactive”.
With `O=[N+]([O-])O` the Potency was “inactive”.
With `CCCCCCCCCCCC(=O)O` the “activity change, negative = cytotoxicity” value was 0.178% (inactive).
In the case of `CCCC[n+]1ccc(C)cc1`, the Potency is reported as “inactive and 43.4 µM (active)”.
With `CCCn1cc[n+](C)c1` the Potency was “inactive”.
With `CCC[N+]1(C)CCCCC1` the Potency was “inactive”.
In the case of `CCCCCCCCCCCCCC[P+](CCCCCC)(CCCCCC)CCCCCC`, the Potency is reported as 9.82 µM (active) and 5.54 µM (active).
For `O=c1[nH]c(=O)n(Cl)c(=O)n1Cl`, the Potency was “inactive”.
With `CC[n+]1ccccc1` the Potency was “inactive”.
With `Cc1cc(Cl)ccc1N` the Potency was “inactive”.

Reference: PubChem BioAssay (Tox21)
Potency is read from the fitted curve at half-maximal effect.
